Reference: PubChem BioAssay
Calls of active or inactive are those of the source.

Experiments:
[1] = test system: Plasmodium falciparum Sir2 (PF13_0152, Sir2A); test: pfSir2 binders on small-molecule microarrays, primary screen, biochemical, small-molecule microarray, 635 nm fluorescence (AID 1098); conditions: small-molecule microarray binding, fluorescence 635 nm; higher = more signal;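 also: score merges spot fluorescence intensity with its signal-to-noise ratio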
[2] = small-molecule microarray binders of probe aDKK1, primary screen, biochemical, biotinylated probe, 635/667 nm fluorescence (AID 1099); conditions: higher = more signal;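 also: score merges 667nm spot fluorescence with signal to noise across triplicate slides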
[3] = small-molecule microarray binders of probe aCHRDL2, primary screen, biochemical, biotinylated probe, 635/667 nm fluorescence (AID 1100); conditions: higher = more signal
[4] = splicing luciferase reporter signal modulators, primary screen, spliceosome inhibition project, cell-based, HEK293, splice +/- reporter (AID 1101); conditions: luminescence, 24 h, higher = more signal, called active from +8 up or from −8 down;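 also: HEK293 cells carrying a splicing-competent luciferase reporter gene; test concentration not given here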
[5] = biological target: Fibroblast growth factor 10 (Homo sapiens) (UniProt O15520); test: FGF10 binders on small-molecule microarrays, primary screen, biochemical, small-molecule microarray, 635 nm fluorescence (AID 1102); conditions: FGF10 binding, fluorescence 635 nm, higher = more signal
Sequence of Fibroblast growth factor 10 (Homo sapiens) (O15520 whole entry, looked up): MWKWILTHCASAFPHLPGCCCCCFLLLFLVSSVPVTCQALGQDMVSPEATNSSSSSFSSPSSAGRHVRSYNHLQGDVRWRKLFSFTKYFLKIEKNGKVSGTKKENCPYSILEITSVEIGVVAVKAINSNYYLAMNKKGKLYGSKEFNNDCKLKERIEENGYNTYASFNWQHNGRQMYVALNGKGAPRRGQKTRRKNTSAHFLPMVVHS

[6] = test system: glycogen synthase kinase-3 (GSK3A per assay name; protocol says GSK3B); test: GSK3 binders on small-molecule microarrays, primary screen, biochemical, small-molecule microarray, 635 nm fluorescence, GSK3A (AID 1103); conditions: small-molecule microarray binding, fluorescence 635 nm; higher = more signal; also: the record names both GSK3A and GSK3B
[7] = biological target: Epidermal growth factor receptor (Homo sapiens) (UniProt P00533); test: EGFR binders on small-molecule microarrays, primary screen, biochemical, small-molecule microarray, 635 nm fluorescence (AID 1104); conditions: EGFR binding, higher = more signal;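 also: score merges 667 nm emission intensity with spot signal to noise over triplicate slides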
Sequence of Epidermal growth factor receptor (Homo sapiens) (P00533 whole entry, looked up): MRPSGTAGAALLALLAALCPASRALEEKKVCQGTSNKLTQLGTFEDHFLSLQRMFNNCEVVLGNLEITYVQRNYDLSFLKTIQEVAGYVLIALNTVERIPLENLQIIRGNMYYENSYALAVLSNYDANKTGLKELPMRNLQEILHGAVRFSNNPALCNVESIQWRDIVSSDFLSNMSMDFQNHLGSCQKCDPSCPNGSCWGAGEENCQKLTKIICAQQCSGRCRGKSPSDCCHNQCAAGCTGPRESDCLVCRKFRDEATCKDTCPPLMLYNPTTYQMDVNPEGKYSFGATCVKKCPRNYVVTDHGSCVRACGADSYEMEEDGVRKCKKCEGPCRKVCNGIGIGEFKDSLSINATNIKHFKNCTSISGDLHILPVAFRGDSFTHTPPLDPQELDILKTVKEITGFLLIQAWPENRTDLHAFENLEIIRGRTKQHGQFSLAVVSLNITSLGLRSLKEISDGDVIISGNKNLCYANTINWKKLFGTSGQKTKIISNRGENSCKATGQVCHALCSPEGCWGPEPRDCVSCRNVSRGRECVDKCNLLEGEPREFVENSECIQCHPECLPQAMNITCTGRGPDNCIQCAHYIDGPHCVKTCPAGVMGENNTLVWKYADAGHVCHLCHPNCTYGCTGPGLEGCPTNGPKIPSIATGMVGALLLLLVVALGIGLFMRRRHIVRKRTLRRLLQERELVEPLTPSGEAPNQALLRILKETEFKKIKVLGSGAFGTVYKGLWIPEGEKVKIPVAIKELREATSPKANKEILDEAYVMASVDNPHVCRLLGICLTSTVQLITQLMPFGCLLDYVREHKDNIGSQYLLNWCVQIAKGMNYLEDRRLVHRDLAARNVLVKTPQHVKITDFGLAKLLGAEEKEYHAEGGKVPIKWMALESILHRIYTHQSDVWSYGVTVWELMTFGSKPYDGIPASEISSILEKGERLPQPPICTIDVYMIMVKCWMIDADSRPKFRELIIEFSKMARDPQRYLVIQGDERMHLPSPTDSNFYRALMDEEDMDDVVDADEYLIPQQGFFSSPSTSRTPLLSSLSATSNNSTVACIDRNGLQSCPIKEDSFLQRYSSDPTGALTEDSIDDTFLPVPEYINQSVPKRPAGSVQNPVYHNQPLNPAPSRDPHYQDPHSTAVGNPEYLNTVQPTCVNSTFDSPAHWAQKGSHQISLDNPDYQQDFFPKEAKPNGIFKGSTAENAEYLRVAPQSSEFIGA

[8] = biological target: Follistatin-related protein 3 (Homo sapiens) (UniProt O95633); test: FSTL3 binders on small-molecule microarrays, primary screen, biochemical, small-molecule microarray, 635 nm fluorescence (AID 1105); conditions: FSTL3 binding, higher = more signal;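 also: score merges emission near 667 nm and signal to noise per printed spot across three slides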
Sequence of Follistatin-related protein 3 (Homo sapiens) (O95633 whole entry, looked up): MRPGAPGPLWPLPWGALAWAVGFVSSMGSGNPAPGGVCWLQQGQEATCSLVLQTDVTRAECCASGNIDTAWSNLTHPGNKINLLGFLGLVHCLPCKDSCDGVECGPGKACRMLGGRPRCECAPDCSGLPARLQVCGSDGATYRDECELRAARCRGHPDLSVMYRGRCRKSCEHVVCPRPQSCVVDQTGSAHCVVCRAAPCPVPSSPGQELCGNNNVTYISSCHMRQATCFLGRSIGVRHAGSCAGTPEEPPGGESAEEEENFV

[9] = biological target: Dickkopf-related protein 1 (Homo sapiens) (UniProt O94907); test: DKK1 binders on small-molecule microarrays, primary screen, biochemical, small-molecule microarray, 635 nm fluorescence scan (AID 1106); conditions: DKK1 binding, higher = more signal;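 also: score merges emission near 667 nm with signal to noise over three replicate slides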
Sequence of Dickkopf-related protein 1 (Homo sapiens) (O94907 whole entry, looked up): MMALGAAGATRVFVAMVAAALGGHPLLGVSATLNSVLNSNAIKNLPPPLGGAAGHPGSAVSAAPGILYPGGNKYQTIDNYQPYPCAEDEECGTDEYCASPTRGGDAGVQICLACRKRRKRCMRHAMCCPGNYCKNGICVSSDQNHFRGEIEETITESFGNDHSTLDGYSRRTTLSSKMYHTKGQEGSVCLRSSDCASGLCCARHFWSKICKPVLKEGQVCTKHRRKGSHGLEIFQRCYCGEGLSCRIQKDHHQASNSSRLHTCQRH

[10] = test system: Inhibin beta A chain (activin A); test: INHBA (activin A) binders on microarrays, primary screen, biochemical, small-molecule microarray, 635 nm fluorescence scan (AID 1107); conditions: small-molecule microarray binding, higher = more signal;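 also: mouse activin A protein probed at 4.33 µg/mL on printed slides; score merges bound-protein fluorescence near 667 nm with spot signal-to-noise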
[11] = test system: Human papillomavirus type 1a protein E7 (residues 44-93); test: HPV1a E7 fragment binders on microarrays, primary screen, biochemical, small-molecule microarray, residues 44-93, 635 nm fluorescence (AID 1108); conditions: small-molecule microarray binding, fluorescence 635 nm; higher = more signal;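 also: E7 fragment applied at 1 µg/mL in TBST for 1 h at 4 C; score combines spot fluorescence with its signal to noise ratio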
[12] = modulators of HCV replicon luciferase signal, primary screen, HCV replication inhibitor project, Huh7 cells, luciferase reporter (AID 1109); conditions: 48 h, higher = more signal;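 also: huh7 hepatoma cells harbouring a luciferase neomycin HCV replicon reporter; luciferase luminescence as measure of HCV replicon replication; test concentration not given here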
[13] = biological target: Left-right determination factor 2 (Homo sapiens) (UniProt O00292); test: LEFTY2 binders on small-molecule microarrays, primary screen, biochemical, small-molecule microarray, 635 nm fluorescence scan (AID 1110); conditions: LEFTY2 binding, higher = more signal
Sequence of Left-right determination factor 2 (Homo sapiens) (O00292 whole entry, looked up): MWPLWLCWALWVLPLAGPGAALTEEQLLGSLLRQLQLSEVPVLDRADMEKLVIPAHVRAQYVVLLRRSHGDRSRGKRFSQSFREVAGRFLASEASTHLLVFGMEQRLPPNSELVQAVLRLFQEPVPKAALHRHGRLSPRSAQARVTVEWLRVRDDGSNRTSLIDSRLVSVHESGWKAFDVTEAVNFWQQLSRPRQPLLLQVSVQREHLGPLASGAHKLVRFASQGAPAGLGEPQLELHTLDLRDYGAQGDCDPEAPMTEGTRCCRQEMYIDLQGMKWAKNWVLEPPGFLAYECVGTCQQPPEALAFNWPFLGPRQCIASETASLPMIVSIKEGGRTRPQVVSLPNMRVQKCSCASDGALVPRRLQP

[14] = biological target: Calmodulin-1 (Homo sapiens) (UniProt P0DP23); test: CALM1 binders on microarrays, EGTA buffer, profiling panel, biochemical, small-molecule microarray, Cy5-labelled CALM1 (AID 1111); conditions: Cy5-CALM1 binding fluorescence, higher = more signal;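 also: labelled calmodulin applied in Tris saline Tween buffer holding calcium plus EGTA and DTT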
[15] = biological target: Calmodulin-1 (Homo sapiens) (UniProt P0DP23); test: calcium-bound CALM1 binders on microarrays, profiling panel, artefact control for SMM control-protein annotation, biochemical, small-molecule microarray, Cy5-labelled CALM1, plus calcium (AID 1112); conditions: Cy5-CALM1 binding fluorescence, higher = more signal;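 also: score merges spot fluorescence with signal to noise from triplicate slides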
[16] = small-molecule microarray binders of probe aWnt5a, primary screen, biochemical, biotinylated probe, 635/667 nm fluorescence (AID 1113); conditions: higher = more signal;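 also: score merges 667 nm fluorescence intensity with signal-to-noise per printed feature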
[17] = small-molecule microarray binders of probe aShh, primary screen, biochemical, biotinylated probe, 635/667 nm fluorescence (AID 1114); conditions: higher = more signal;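 also: probe is biotin-labelled aShh protein from a stem cell growth factor screen; measures binding of labelled protein to compounds printed on the slide; score merges feature fluorescence at 667 nm with signal-to-noise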
[18] = small-molecule microarray binders of probe aNog, primary screen, biochemical, biotinylated probe, 635/667 nm fluorescence (AID 1115); conditions: higher = more signal;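 also: probe is biotinylated aNog protein used at 0.15 µg/mL for 1 h at 4 C; z-score combines 667 nm fluorescence of each spot with its signal to noise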
[19] = biological target: Torsin-1A-interacting protein 1 (Homo sapiens) (UniProt Q5JTV8); test: LAP1 binders from COS7 cell lysate, primary screen, small-molecule microarray, 635/667 nm fluorescence (AID 1116); conditions: COS7-hLAP1 lysate binding, 635 nm fluorescence, higher = more signal
Sequence of Torsin-1A-interacting protein 1 (Homo sapiens) (Q5JTV8 whole entry, looked up): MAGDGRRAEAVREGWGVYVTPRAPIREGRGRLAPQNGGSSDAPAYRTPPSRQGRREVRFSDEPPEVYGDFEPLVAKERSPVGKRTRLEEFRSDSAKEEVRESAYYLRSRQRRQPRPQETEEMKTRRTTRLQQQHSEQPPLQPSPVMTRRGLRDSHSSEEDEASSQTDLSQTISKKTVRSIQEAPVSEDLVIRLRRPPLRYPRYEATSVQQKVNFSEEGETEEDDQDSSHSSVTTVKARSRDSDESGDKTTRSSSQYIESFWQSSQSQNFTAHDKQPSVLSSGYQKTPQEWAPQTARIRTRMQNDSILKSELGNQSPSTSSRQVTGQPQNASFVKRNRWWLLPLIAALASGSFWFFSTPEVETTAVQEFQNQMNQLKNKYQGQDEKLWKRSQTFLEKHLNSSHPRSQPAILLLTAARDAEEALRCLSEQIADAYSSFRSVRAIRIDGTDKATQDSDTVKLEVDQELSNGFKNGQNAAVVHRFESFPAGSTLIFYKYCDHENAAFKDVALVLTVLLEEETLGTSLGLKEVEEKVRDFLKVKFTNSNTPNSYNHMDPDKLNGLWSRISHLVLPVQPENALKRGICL

[20] = biological target: Alpha-bungarotoxin (Bungarus multicinctus) (UniProt P60615); test: alpha-bungarotoxin binders on microarray, profiling panel, artefact control for SMM control protein annotation, biochemical, small-molecule microarray, Alexa647 label, 635/667 nm fluorescence (AID 1117); conditions: alpha-BTX-A647 binding fluorescence, higher = more signal
Sequence of Alpha-bungarotoxin (Bungarus multicinctus) (P60615 whole entry, looked up): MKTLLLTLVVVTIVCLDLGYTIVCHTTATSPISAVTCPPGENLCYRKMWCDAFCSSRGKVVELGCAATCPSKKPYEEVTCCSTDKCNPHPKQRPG

| SMILES | composite z-score [1] | composite z-score [2] | composite z-score [3] | z-score [4] | composite z-score [5] | composite z-score [6] | composite z-score [7] | composite z-score [8] | composite z-score [9] | composite z-score [10] | composite z-score [11] | z-score [12] | composite z-score [13] | composite z-score [14] | composite z-score [15] | composite z-score [16] | composite z-score [17] | composite z-score [18] | composite z-score [19] | composite z-score [20] |
| --- | --- | --- | --- | --- | --- | --- | --- | --- | --- | --- | --- | --- | --- | --- | --- | --- | --- | --- | --- | --- |
| [N-]=[N+]=NCc1ccccc1[C@H]1OC(c2ccc(OCCCO)cc2)=N[C@@]1(Cc1ccccc1)C(=O)NCc1ccccc1 | 0.173 | 0.646 | 0.894 | 1.09 (inactive) | 0.672 | 1.27 | 0.169 | 0.231 | -0.238 | -0.151 | 0.296 | -2.19 | 0.0739 | 1.45 | 0.727 | 0.075 | 0.22 | 0.683 | 0.881 | 0.761 |
| CCN(CC)c1ccc(N2CC=CC34O[C@@H]5/C=C\CCC(C)OC(=O)C5[C@H]3C(=O)N(C(CO)C(C)C)[C@@H]4C2=O)cc1 (stereo not given in full) | 0.492 | -0.204 | 0.0959 | -0.208 (inactive) | -0.709 | -0.806 | -0.532 | -1.1 | -0.41 | 1.15 | -0.0747 | -0.668 | -0.896 | -0.55 | -0.866 | -0.062 | 0.214 | -0.287 | -0.251 | 0.174 |
| Cc1ccc(S[C@]2(C(=O)NCC(C)C)CC(=O)N(Cc3cc(C(F)(F)F)cc(C(F)(F)F)c3)[C@@H]2c2ccc(CO)cc2I)cc1 | -0.313 | 0.75 | 1.39 | -0.0957 (inactive) | -0.755 | -1.16 | -1.78 | -0.615 | -2.14 | 0.923 | 0.133 | -1.01 | -2.48 | -0.571 | 0.0903 | -0.166 | 0.108 | 0.225 | 0.116 | -1.05 |
| Cc1ccc(S[C@]2(C(=O)NCC(F)(F)F)CC(=O)N(C(C)C)[C@@H]2c2ccc(CO)cc2I)cc1 | 0.903 | 0.372 | 0.893 | -0.465 (inactive) | 0.203 | -0.547 | -0.619 | -1.02 | -0.78 | 0.743 | -0.554 | -1.76 | -0.754 | -0.0874 | 0.363 | -0.101 | -0.0192 | 0.986 | -0.261 | -0.472 |
| C#CCN(CC1=CCCCC1)[C@H](c1ccccc1Br)[C@@H](O)Cc1ccccc1 | 1.53 | -0.0907 | 0.979 | -1.37 (inactive) | -1.25 | -0.28 | -1.56 | -1.28 | -1.07 | 0.685 | -0.0413 | -2.33 | -1.07 | -0.929 | -0.568 | -0.118 | 0.108 | -0.368 | 0.632 | 0.92 |
| CCOC(=O)C=Cc1cc([N+](=O)[O-])ccc1O | -0.551 | -0.14 | -0.134 | -1.72 (inactive) | -0.395 | -0.398 | -0.899 | -0.971 | -0.693 | -0.855 | 0.0311 | -1.47 | -0.609 | -0.211 | -0.5 | -0.124 | 0.173 | -0.377 | 0.106 | -0.234 |
